# HepG2 tox – HepG2 cytotoxicity, counter-screen for TGF-b inhibitors. Potency, µM (highest dose often 46.1 µM), for inactives: top-dose activity change, negative = cytotoxicity, usual class: cytotoxic. HepG2 CAGA-GFP viability, ATP luminescence, 18 h. 410,000 tested, 0.76% active. AID 588856; further: potency means the concentration at half of the fitted maximal effect
#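 HepG2 CAGA-GFP cells (1000/well, DMEM with 1% FBS) received compound, then TGF-beta at 500 pg/mL final, and were incubated 18 hours at 37 degrees C. Viability was read by CellTiter-Glo luminescence. Media-only wells were set as complete cell-killing and DMSO as no toxicity.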
# ATXN2 expr inh – inhibitors of ATXN2 expression; Potency, µM (titrated, usually from 57 µM), for inactives: top-dose activity change, negative = inhibition, hits mostly inhibitors; 360,000 tested, 0.72% active; AID 1745845; HEK-293 ATXN2-luciferase reporter, luminescence, 24 h; further: potency means the concentration at half of the fitted maximal effect; on the % scale 0 is the no-effect control and ±100 the full control effect; nearly all actives have a fitted effect of over 55% in size
#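 qHTS (up to 57 uM final) was run with 24 h compound exposure of reporter cells at 37 °C. Each well was multiplexed: SteadyGlo luminescence measured ATXN2-luciferase expression after a fluorogenic Gly-Phe-AFC viability readout (25 uM final).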
# DRD3 antagonist – antagonists of human D3 dopamine receptor; max response, negative = inhibition, %; P35462; D3R cells, DiscoveRx beta-arrestin luminescence, antagonist mode; stronger effect = lower value; 360,000 tested, 2.5% active; in the data active means max response below about -50%; inconclusive means no clear call, values can overlap the other calls; further: on the % scale 0 is the no-effect control and ±100 the full control effect
# Target sequence (P35462 whole entry, looked up): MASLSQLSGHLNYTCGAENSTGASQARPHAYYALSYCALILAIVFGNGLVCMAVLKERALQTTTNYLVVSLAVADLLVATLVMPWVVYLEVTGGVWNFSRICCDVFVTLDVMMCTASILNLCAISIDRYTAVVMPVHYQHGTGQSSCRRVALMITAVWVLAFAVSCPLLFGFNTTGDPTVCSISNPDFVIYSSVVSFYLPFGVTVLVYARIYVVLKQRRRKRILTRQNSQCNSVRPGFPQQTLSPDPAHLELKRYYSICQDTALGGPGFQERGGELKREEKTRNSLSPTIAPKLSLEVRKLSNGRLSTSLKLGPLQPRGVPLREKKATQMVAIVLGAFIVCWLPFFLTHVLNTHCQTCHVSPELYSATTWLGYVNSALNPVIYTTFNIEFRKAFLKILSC
#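 Cells plated overnight at 1500 cells/well, then exposed to library compounds with dopamine controls for 90 minutes at 37 degrees C. DiscoveRx reagent added for 30–60 minutes at room temperature; luminescence read, quantitative HTS format.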
# ATXN viability – viability counter-screen for ATXN expression inhibitors | AID 651635 | S2 cells (HEK-293 line with an ATXN2-luciferase reporter) viability, CellTiter-Fluor protease fluorescence, 24 h | 400,000 tested, 0.49% active | Potency, µM (series often up to 56.7 µM), hits mostly cytotoxic; further: potency means the concentration at half of the fitted maximal effect; nearly all actives have a fitted effect of over 40% in size
# D3 ag – agonists of human D3 dopamine receptor. P35462. D3R DiscoveRx beta-arrestin cells, luminescence, 90 min. max activation, %. 410,000 tested, 0.58% active; in the data active means max activation above about 30%; further: 0% is about no effect
#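 Cells at 1500/well, incubated overnight, then treated with pinned compounds (dopamine as control) for 90 min at 37 degrees C. DiscoveRx reagent added for 30 - 60 minutes at room temperature; luminescence read.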
# TGFb SMAD3 inh – inhibitors of TGF-b signaling | HepG2 CAGA-GFP TGF-b/SMAD3 reporter, GFP fluorescence, 18 h; TGF-beta stimulated, 500 pg/mL final | Potency, µM (highest dose often 46.1 µM), for inactives: at the top dose activity, negative = inhibition, most hits filed as inhibitors | 410,000 tested, 1.2% active; further: potency means the concentration at half of the fitted maximal effect; on the % scale 0 is the no-effect control and ±100 the full control effect; nearly all actives have a fitted effect of over 65% in size
#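 Cell-based qHTS in HEPG2 carrying a CAGA-GFP Smad reporter; compounds added before 500 pg/mL final TGF-beta, 18 h incubation at 37 degrees C, GFP fluorescence quantified per cell by imaging cytometry.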
# Starred values were filed as active, the others as inactive; i = inactive; ? = inconclusive; nt = no result shown; ! = a repeat was not active. Only some compounds are listed: those with a hit (about 4.7% of all), similar ones and a draw of the others. Unless noted, the call rests on the fitted dose curve; in most records, active means well fitted curve in the direction sought with a large enough effect; inconclusive means small, poorly fitted or top-dose-only effect, or another doubt; inactive means no such curve, though single readings can be large; an effect the other way counts as inactive or inconclusive.
SMILES,HepG2 tox,ATXN2 expr inh,DRD3 antagonist,ATXN viability,D3 ag,TGFb SMAD3 inh
O=C(Cc1ccc([N+](=O)[O-])cc1)N1CCN=C1SCc1ccccc1,-5%,4%,3,i,2,0%
CC1(C)OC2=C(C(=O)c3ccccc3C2=O)[C@H](NCc2ccccc2)[C@H]1O,nt,3.4µM*,nt,nt,nt,nt
Cc1ccc(C(=O)c2sc(Nc3ccc(F)cc3)nc2N)c(C)c1,-75%,?,nt,i,-21,13µM*
COc1cccc(/C=N/NC(=O)c2c(C)nc3ccc(Br)cn23)c1O,-19%,0.63µM*,19,i,8,?
COc1ccc(S(=O)(=O)Nc2ccc(NC(C)=O)cc2)cc1Cl,0%,-15%,6,i,-3,-1%
CCC(=O)NC(c1ccc(OC)cc1)c1c(O)ccc2ccccc12 (configuration not stated),-17%,nt,?,?,-3,-24%
Cn1c(=O)[nH]c(=O)c2c1nc1n2CCN1c1ccccc1,-14%,3%,nt,i,45*,-23%
O=[N+]([O-])c1ccccc1N/N=C/c1c[nH]c2ccccc12,-45%,73%,-52*,?,-4,?
COc1ccc(-c2cc(C(=O)Oc3ccccc3)c3cc(C)ccc3n2)cc1,-35%,?,nt,nt,5,?
O=C(CCCN1C(=O)/C(=C\c2cccc(Br)c2)SC1=S)Nc1cccnc1,-35%,?,-23,?,-3,11µM*
CN1CCN(c2ncnc3c2c(-c2ccccc2)cn3-c2ccc(F)cc2)CC1,4%,nt,-63*,i,-20,?
c1ccc(CCNc2ccnc3cc4ccccc4cc23)cc1,11µM*,?,-12,nt,-6,?
Fc1ccccc1Cn1c(-c2ccccc2)nc2ccccc21,-68%,?,nt,32µM*,5,?
CC(=O)Nc1ccc(NC(=O)c2ccc(S(=O)(=O)N(C)c3ccccc3)cc2)cc1,-29%,nt,-6,?,3,-14%
Cc1cccc(N2CCN(C(=O)CCc3nnc4n(CC(C)C)c(=O)c5ccccc5n34)CC2)c1C,3%,nt,nt,nt,13,-8%
Cc1ccc(S(=O)(=O)N2CCN(C(=O)CSC(=S)N3CCCC3)CC2)c(C)c1,10µM*,?,-14,?,-11,11µM*
OC[C@@H]1[C@@H](c2ccccc2)C(c2ccc(F)cc2)=NN1c1ccccc1,-49%,-10%,72,nt,38*,10µM*
O=[N+]([O-])c1cccnc1N1CCN(Cc2ccc3c(c2)OCO3)CC1,-4%,-15%,0,i,18,-1%
Cc1ccc(NC(=S)NC(=O)c2ccc(-c3ccc(Cl)cc3)o2)c(O)c1,-87%,-3%,-101*,i,-16,0%
COc1ccc(C2=NN(C(=O)COc3ncnc4ccccc34)C(c3ccco3)C2)cc1 (configuration not stated),-7%,7%,-21,i,-7,-13%
Cc1nc2c(C(=O)NC(C)c3ccccc3)cnn2c(C)c1Cc1ccccc1 (configuration not stated),13µM*,nt,nt,nt,-5,-10%
CCOC(=O)N1CCN(C(=O)CNC(=O)c2ccc(Cl)cc2Cl)CC1,-4%,0%,3,i,5,-5%
Cc1nc2ccc(NC(=O)c3ccc(S(=O)(=O)N(C)c4ccccc4)cc3)cc2s1,1%,30µM*,24,?,-21,?
Cc1ccc(C)c(OCCOCCN2CCOCC2)c1,2%,-7%,-56*,i,-18,4%
Cc1ccc(NS(=O)(=O)c2c(C)nc3sccn3c2=O)c(Cl)c1,3%,1%,nt,i,-8,-5%
SMILES,HepG2 tox,ATXN2 expr inh,DRD3 antagonist,ATXN viability,D3 ag,TGFb SMAD3 inh
C=CCc1ccccc1OCC(O)CN1CCN(Cc2ccc3c(c2)OCO3)CC1 (configuration not stated),-41%,-19%,-89*!,i,-7,-1%
O=C(NCC1Cc2cc(F)cc(-c3cnccn3)c2O1)c1cccc(Cl)c1 (configuration not stated),nt,nt,nt,i,nt,nt
O=C(Cn1sc2ccccc2c1=O)Nc1ccc(Br)cc1,-48%,-20%,-28,?,-9,?
CCN(C(=O)Cn1cnc2onc(-c3ccc(F)cc3)c2c1=O)c1ccc(OC)cc1,-29%,-7%,nt,i,-14,?
O=C(COc1ccc(-c2ccccc2)cc1)N/N=C/c1cc(O)ccc1Br,-63%,-6%,20,?,15,13µM*
COc1cccc(-n2c(=O)c3c(C)c(C(=O)N(C)C)sc3n(CC(=O)Nc3ccc(C)cc3Cl)c2=O)c1,-11%,nt,nt,nt,-4,-2%
COc1ccc(C(C)=O)cc1CSC(=N)N,-14%,30%,-54*,i,-5,-5%
COc1ccccc1OCC1CNC(=O)O1 (configuration not stated),nt,6%,nt,i,0,nt
CCOC(=O)c1ccc(NC(=O)c2cnc(N3CCCC3)nc2C)cc1,-19%,-18%,nt,?,3,-9%
Cc1ccc(NC(=O)CSc2nc3nccnc3c(=O)n2CCc2c[nH]c3ccccc23)c(C)c1,-24%,nt,nt,nt,-2,-29%
CCC(=O)N1c2ccccc2CC1C(=O)NCCc1ccc(SC)cc1 (configuration not stated),0%,6%,nt,i,-23,-1%
Cc1ccccc1NS(=O)(=O)c1ccc(OCC(=O)N2CCCCC2)cc1,-4%,-9%,9,i,32*,0%
CC(C)(C)OC(=O)NCc1ccc(CNC(=O)c2nc[nH]c2C(=O)NCc2ccccc2)cc1,9%,-23%,21,?,12,?
COc1ccc(C(=O)Nc2ccccc2C(=O)N/N=C/c2ccccn2)cc1OC,-18%,28µM*,7,i,7,?
COc1ccc(SC[C@H](C)CN2CC[C@H](C(C)(C)C)CCC2=O)cc1,20µM*!,?,17,?,6,?
COc1cc(C(=O)Nc2ccc3oc(-c4ccc(C)c(Br)c4)nc3c2)cc(OC)c1OC,1%,2%,nt,i,5,-11%
COc1cc(NCCCC(C)N)c2ncccc2c1 (configuration not stated),-33%,15%,-54*,i,-10,-27%
Cc1nc2cc(-c3ccccc3)nn2c(C)c1CCC(=O)N1CCN(c2ccc(F)cc2)CC1,-16%,?,nt,i,-4,-5%
